Compound activity deposited in PubChem BioAssay by several laboratories.
In the library only some 3.7% were active in any assay of this set; here they are far more common.
MazF activator – activators of E. coli MazEF toxin-antitoxin RNase. activation, % at 20 µM. AID 504720. 0.32% of 350,000 active. FAM/BHQ RNA-DNA oligo cleavage fluorescence, 5 h. P0AE70; in the data active = activation above about 50%
Target sequence (P0AE70 whole entry, looked up): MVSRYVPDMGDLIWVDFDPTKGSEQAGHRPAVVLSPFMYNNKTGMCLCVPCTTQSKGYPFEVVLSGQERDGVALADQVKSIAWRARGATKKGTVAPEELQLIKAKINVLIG
BoNT-A LC inh2 – inhibitors of Botulinum neurotoxin A light chain protease. 0.17% of 360,000 active. inhibition, % at 10 µM. multiplex microsphere protease substrate cleavage, flow cytometry. AID 588499
Bead autofluor – compound fluorescence in toxin protease inhibitor counterscreen; compound autofluorescence counterscreen, microsphere flow cytometry; hits give high values; fluorescence intensity (test concentration not listed); 3.1% of 360,000 active; AID 624483; in the data active = fluorescence intensity above about 16000; inconclusive = no clear call, values can overlap the other calls
Anthrax LF prot – inhibitors of Bacillus anthracis lethal factor protease | P15917 | AID 588501 | inhibition, % at 10 µM | 0.12% of 360,000 active | multiplex microsphere protease cleavage assay, LF
BoNT F protease – inhibitors of Botulinum neurotoxin F light chain protease. inhibition, % at 10 µM. Multiplex microsphere protease cleavage assay, flow cytometry. 0.22% of 360,000 active. AID 588497; in the data active = inhibition above about 35%, passing the limit was not always enough; inconclusive = no clear call, values can overlap the other calls
Each line names hits and unclear results; the compound was inactive in the other large screens. Rule as the data show it, unless noted: active = inhibition above about 30%; inconclusive = no clear call, values can overlap the other calls; inactive = below that.

CC(=O)c1c(C(=O)O)[nH]c(C(=O)O)c1C	none
CCOC(=O)N1CCN(CC(=O)Nc2c(C(=O)OC)[nH]c3ccc(Cl)cc23)CC1	none
Cc1cc(Oc2nc3ccccn3c(=O)c2/C=C(\C#N)C(=O)NC2CCS(=O)(=O)C2)ccc1Cl (stereo not given)	none
CCOC(=O)c1oc2ccccc2c1NC(=O)c1ccc(S(=O)(=O)N2CCCC2)cc1	Bead autofluor 20008
CCOc1cccc(C2C(C(=O)c3ccco3)=C(O)C(=O)N2c2nnc(C)s2)c1 (stereo not given)	none
O=[N+]([O-])c1cccc(/C=C/c2nc(C=Nc3ccc4ccccc4c3)c(O)o2)c1	Bead autofluor 17170
Cc1ccc2c(c1)CCCN2C(=O)c1ccc2c(c1)OCO2	Bead autofluor 23514
CC(C)CC(NC(=O)OC(C)(C)C)C(=O)O (stereo not given)	none
O=C(NNC(=S)NCc1ccccc1)c1cccnc1	none
CCOC(=O)c1ccc2c(c1)N(CC(=O)N1CCCC1)C(=O)C(C)(C)O2	BoNT-A LC inh2 inconclusive, Bead autofluor 23746
Cc1ccc(CSc2nnc(C(F)(F)F)n2Cc2ccc(F)cc2)cc1	none
CC1CCN(C(=O)c2ccccc2NC(=O)Nc2ccccc2)CC1	none
CCOC(=O)c1c(NC(=O)COC(=O)c2ccccn2)sc(C(=O)N(C)C)c1C	Bead autofluor inconclusive
CCC(=O)Nc1nnc(S(=O)(=O)N(C)c2ccccc2)s1	none
CCOc1ccc(C(=O)NC2CCCCCCC2)cc1	none
CCOC(=O)C1NC(=O)CC1c1ccccc1 (stereo not given)	none
Cc1ccccc1S(=O)(=O)Cc1ccc(C(=O)NC2CCCC2)o1	none
CCOc1ccc(N2C(=O)c3cccnc3C2=O)cc1	Bead autofluor 19193
O=C(NCCCc1ccccc1)C1CC(=O)N(c2ccc3c(c2)OCCO3)C1 (stereo not given)	BoNT-A LC inh2 inconclusive, Bead autofluor 20162
CC(C)Nc1nc(NC(C)C)nc(Oc2ccc(=O)n(C)n2)n1	none
COc1ccccc1-c1nc(S(=O)(=O)c2ccccc2)c(N2CCCCC2)o1	none
O=C(Nc1cccn(Cc2c(Cl)cccc2Cl)c1=O)C1CC1	none
Cc1cc(C)n(-c2cccc(Cl)c2C#N)n1	none (no result: BoNT-A LC inh2, Bead autofluor, Anthrax LF prot, BoNT F protease)
CCSc1nnc(-c2ccncc2)n1Cc1ccccc1	BoNT-A LC inh2 inconclusive, Bead autofluor 16561
C[C@@H](C(=O)CC(=O)OC(C)(C)C)[C@@H](O)c1c(F)cccc1Cl	none
Nc1ncnc2c1ncn2[C@@H]1O[C@H](CNS(=O)(=O)c2cc3ccccc3s2)[C@@H](O)[C@H]1O	none
CN(CCc1cn[nH]c1)C(=O)C1CCC(=O)N(CC2CCCCC2)C1 (stereo not given)	none
Cc1nc(SCC(=O)Nc2c(C)n(C)n(-c3ccccc3)c2=O)nc(C)c1C	none
CCCCCCC1CCC(c2nc(-c3ccncc3)no2)CC1 (stereo not given)	none
Nc1ccccc1-c1nc2ccccc2[nH]1	Bead autofluor 22286
CN(CC(=O)Nc1cccc(F)c1)C(=O)c1ccncc1	none
CCOC(=O)N1CCC(Nc2c(-c3ccccc3)c(=O)c2=O)CC1	Bead autofluor 20189
CCOc1ccc(N(CC(=O)NC2CCCCC2)C(=O)CCC(=O)Nc2nccs2)cc1	none
COc1ccc(CNC(=O)N[C@H](C(=O)O)C(C)C)cc1OC	none
Fc1cccc(Cl)c1CNc1ccc(N2CCCC2)cc1	none
Cn1c(CCN2CCN(c3ccc(F)cc3)CC2)nc2cc(NC(=O)c3ccco3)ccc21	Bead autofluor 24006
O=c1nc2s/c(=C\c3ccco3)c(=O)n2nc1Cc1ccc(F)cc1	Bead autofluor 25032
CCCCCn1c(CN2CCN(c3cccc(Cl)c3)CC2)nc2c1c(=O)n(C)c(=O)n2C	none
COCCNC(=O)c1nn2cccnc2c1Cl	Bead autofluor 19754
Cc1ccc(C(C#N)N2CCOCC2)cc1 (stereo not given)	Bead autofluor 22170
COC(=O)C1=C(C)N(C)C(=O)NC1c1cc(Cl)cc(Cl)c1OC (stereo not given)	BoNT-A LC inh2 inconclusive, Bead autofluor 17435
CCCOc1ccccc1Nc1nnc(C)c(=O)[nH]1	Bead autofluor 21083
CSc1nc2c(c(-c3ccccc3)c1C#N)CCC2	BoNT-A LC inh2 inconclusive, Bead autofluor 21295
COc1ccc(Nc2nnc(-c3ccc(N4CCOCC4)c([N+](=O)[O-])c3)c3ccccc23)cc1	Bead autofluor 22975
COc1cc(C2C(C#N)=C(N)Oc3cc(O)ccc32)cc2c1OCO2 (stereo not given)	none
O=C(NCC1CCCO1)c1cnc(Cl)c(Cl)c1 (stereo not given)	Anthrax LF prot 32.1
CCCc1cc(Nc2c(C)n(C)n(-c3ccccc3)c2=O)n2c(nc3ccccc32)c1C#N	Bead autofluor 22932
CC1CC(C)CN(CCCNS(=O)(=O)c2cc(Br)cc3c2N(C(=O)C2CC2)CC3)C1 (stereo not given)	none
Cc1cc(=O)[nH]c2c(C)c(N)ccc12	Bead autofluor 23024
Cc1ccc(N2CCN(CCc3nc4cc(NC(=O)c5ccco5)ccc4n3C)CC2)cc1	Bead autofluor 24375
CC(CCC(C)OC(=O)c1ccccc1C(=O)O)OC(=O)c1ccccc1C(=O)O (stereo not given)	none
COC(=O)Cn1c(C(O)c2ccccc2)nc2ccccc21 (stereo not given)	none
O=c1c(CN2CCN(Cc3ccccc3)CC2)coc2ccc(Cl)cc12	Bead autofluor 19830
O=C(O)c1ccc(NS(=O)(=O)/C=C/c2ccccc2)cc1O	Bead autofluor 21416
CCc1ccc(C(C)NC(=O)Cn2cnc3c(=O)n(C)c(=O)n(C)c32)cc1 (stereo not given)	Bead autofluor 16189
Cc1cc(C)c(C)c(S(=O)(=O)N2CCC(C(=O)OCC(=O)N3c4ccccc4NC(=O)C3(C)C)CC2)c1C	Bead autofluor 24651
CCOC(=O)/C=c1\s/c(=C\c2c(OCC)ccc3ccccc23)c(=O)n1CC(=O)NCC1CCCO1 (stereo not given)	none
Cc1ccc(S(=O)(=O)Nc2ccc(-n3c(C)nc4ccccc4c3=O)cc2)cc1	Bead autofluor inconclusive
COc1cc(C2C(C#N)=C(N)Oc3cc(N(C)C)ccc32)cc2c1OCO2 (stereo not given)	MazF activator 64
CN(C(=S)NC(=O)c1ccccc1Br)C1CCCCC1	Bead autofluor 16560
O=C(NCCc1ccccc1)C1CC(=O)N(c2ccc3c(c2)OCCO3)C1 (stereo not given)	none (no result: BoNT-A LC inh2, Bead autofluor, Anthrax LF prot, BoNT F protease)
CCOC(=O)C1=C(COC(=O)c2ccc(Br)o2)NC(=O)NC1C (stereo not given)	none
CNc1oc(Cc2cccc3ccccc23)nc1C#N	Bead autofluor 17571
O=P(C(=NCCO)NO)(N1CCOCC1)N1CCOCC1	none
NC(=O)c1cccc(-c2coc3c(C(=O)NC4CCCCC4)cccc23)c1	none (no result: MazF activator)
O=C(O)CCC(=O)Nc1ccc(Oc2ncnc3cc(Cl)ccc23)nc1	Anthrax LF prot inconclusive, BoNT F protease 40.2
O=C(c1ccc2c(=O)n(-c3ccccc3)c(=O)[nH]c2c1)N1CCN(c2ccc(F)cc2)CC1	none
CCN(CC)S(=O)(=O)c1ccc(Cl)c(NC(=O)COC(=O)c2ccc([N+](=O)[O-])o2)c1	none
Cc1cccc(C)c1OCC(O)CNC(C)(C)C (stereo not given)	Bead autofluor 16186
COc1ccc(S(=O)(=O)Nc2cccc(NC(C)=O)c2)cc1	Bead autofluor 17504
